The target of the test is Nonstructural protein 3 (Zika virus) (UniProt A0A024AXB9). Particulars: PRVABC59, Concentration 10.0 uM.
Chain of Nonstructural protein 3 (Zika virus) (A0A024AXB9 as listed by the source): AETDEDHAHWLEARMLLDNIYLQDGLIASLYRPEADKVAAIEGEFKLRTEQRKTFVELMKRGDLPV

Usually pKD stands for −log10 of the KD, conventionally taken in molar units. Read a low pKD as a high KD. Consider `CNCc1cccc(NC(=O)c2cc(Cl)cc3[nH]ncc23)c1`, for which the negative-log KD (pKD) is 4.48 (Immobilization level 3900.0 pg/mm2, Rmax 52.0 pg/mm2, ka 146599.437 M-1s-1, kd 4.892 1/s); 4.36 (Immobilization level 4900.0 pg/mm2, Rmax 92.0 pg/mm2, ka 51361.571 M-1s-1, kd 2.243 1/s); 4.79 (Immobilization level 5500.0 pg/mm2, Rmax 53.0 pg/mm2, ka 187092.368 M-1s-1, kd 3.041 1/s); 4.81 (Immobilization level 12000.0 pg/mm2, Rmax 56.0 pg/mm2, ka 231928.789 M-1s-1, kd 3.617 1/s).
On to `CCOCCCN1Cc2ccc(NC(=O)c3cc(Cl)cc4[nH]ncc34)cc2C1`, for which the negative logarithm of the KD (pKD) is, setting by setting: (Immobilization level 3900.0 pg/mm2, Rmax 34.0 pg/mm2, ka 194403.459 M-1s-1, kd 4.353 1/s) 4.65; (Immobilization level 4900.0 pg/mm2, Rmax 26.0 pg/mm2, ka 190862.396 M-1s-1, kd 2.393 1/s) 4.9; (Immobilization level 5500.0 pg/mm2, Rmax 37.0 pg/mm2, ka 197216.313 M-1s-1, kd 2.701 1/s) 4.86.
`NCCc1cccc(NC(=O)c2cc(Cl)cc3[nH]ncc23)c1`: the pKD by setting is: (Immobilization level 3900.0 pg/mm2, Rmax 45.0 pg/mm2, ka 242931.571 M-1s-1, kd 0.931 1/s) 5.42; (Immobilization level 4900.0 pg/mm2, Rmax 34.0 pg/mm2, ka 409629.847 M-1s-1, kd 0.648 1/s) 5.8; (Immobilization level 5500.0 pg/mm2, Rmax 28.0 pg/mm2, ka 470049.02 M-1s-1, kd 0.591 1/s) 5.9; (Immobilization level 10000.0 pg/mm2, Rmax 29.0 pg/mm2, ka 565007.877 M-1s-1, kd 0.814 1/s) 5.84; (Immobilization level 12000.0 pg/mm2, Rmax 46.0 pg/mm2, ka 296699.948 M-1s-1, kd 0.701 1/s) 5.63; (Immobilization level 13000.0 pg/mm2, Rmax 42.0 pg/mm2, ka 451227.872 M-1s-1, kd 0.736 1/s) 5.79.
For `Cn1cc(CNC(=O)[C@H](Nc2ccc3c(c2)CNC3)c2cc(Cl)cc(C3CC3)c2)cn1`, the pKD runs as follows: (Immobilization level 10000.0 pg/mm2, Rmax 44.0 pg/mm2, ka 376767.851 M-1s-1, kd 0.158 1/s) 6.38; (Immobilization level 12000.0 pg/mm2, Rmax 64.0 pg/mm2, ka 164221.498 M-1s-1, kd 0.09 1/s) 6.26; (Immobilization level 13000.0 pg/mm2, Rmax 64.0 pg/mm2, ka 253337.321 M-1s-1, kd 0.133 1/s) 6.28.
As to `O=C(NCC(F)F)[C@H](Nc1ccc2c(c1)CNC2)c1cc(Cl)cc(C2CC2)c1`, the pKD (Immobilization level 10000.0 pg/mm2, Rmax 47.0 pg/mm2, ka 474542.901 M-1s-1, kd 0.05 1/s) stood at 6.97; the pKD (Immobilization level 12000.0 pg/mm2, Rmax 82.0 pg/mm2, ka 199001.376 M-1s-1, kd 0.068 1/s) worked out at 6.46; the pKD (Immobilization level 13000.0 pg/mm2, Rmax 74.0 pg/mm2, ka 337297.719 M-1s-1, kd 0.055 1/s) is 6.78.
As to `O=C(Nc1ccc2c(c1)CNCCC2)c1cc(Cl)cc2[nH]ncc12`, the pKD is, setting by setting: (Immobilization level 3900.0 pg/mm2, Rmax 31.0 pg/mm2, ka 773276.281 M-1s-1, kd 0.645 1/s) 6.08; (Immobilization level 4900.0 pg/mm2, Rmax 48.0 pg/mm2, ka 455527.731 M-1s-1, kd 0.593 1/s) 5.89; (Immobilization level 5500.0 pg/mm2, Rmax 50.0 pg/mm2, ka 530646.741 M-1s-1, kd 0.578 1/s) 5.96; (Immobilization level 10000.0 pg/mm2, Rmax 36.0 pg/mm2, ka 650451.64 M-1s-1, kd 0.663 1/s) 5.99; (Immobilization level 12000.0 pg/mm2, Rmax 60.0 pg/mm2, ka 669381.958 M-1s-1, kd 0.419 1/s) 6.2; (Immobilization level 13000.0 pg/mm2, Rmax 48.0 pg/mm2, ka 553000.714 M-1s-1, kd 0.56 1/s) 5.99.
Regarding `Cn1cc2cc(Cl)cc(C(=O)Nc3ccc4c(c3)CNC4)c2n1`, the pKD runs as follows: (Immobilization level 10000.0 pg/mm2, Rmax 16.0 pg/mm2, ka 983801.201 M-1s-1, kd 0.863 1/s) 6.06; (Immobilization level 12000.0 pg/mm2, Rmax 34.0 pg/mm2, ka 627028.403 M-1s-1, kd 0.493 1/s) 6.1; (Immobilization level 13000.0 pg/mm2, Rmax 25.0 pg/mm2, ka 951140.583 M-1s-1, kd 0.688 1/s) 6.14.
For `CCNCc1ccc(NC(=O)c2cc(Cl)cc3[nH]ncc23)cc1`, the pKD is, setting by setting: (Immobilization level 3900.0 pg/mm2, Rmax 49.0 pg/mm2, ka 254831.951 M-1s-1, kd 6.984 1/s) 4.56; (Immobilization level 4900.0 pg/mm2, Rmax 79.0 pg/mm2, ka 107155.284 M-1s-1) 4.35; (Immobilization level 5500.0 pg/mm2, Rmax 69.0 pg/mm2, ka 175345.198 M-1s-1) 4.55; (Immobilization level 12000.0 pg/mm2, Rmax 35.0 pg/mm2, ka 320872.936 M-1s-1, kd 4.693 1/s) 4.83.
For `COCCCN1Cc2ccc(NC(=O)c3cc(Cl)cc4[nH]ncc34)cc2C1`, the pKD by setting is: (Immobilization level 3900.0 pg/mm2, Rmax 42.0 pg/mm2, ka 388632.967 M-1s-1, kd 5.459 1/s) 4.85; (Immobilization level 4900.0 pg/mm2, Rmax 39.0 pg/mm2, ka 367718.358 M-1s-1, kd 4.612 1/s) 4.9; (Immobilization level 5500.0 pg/mm2, Rmax 38.0 pg/mm2, ka 400996.136 M-1s-1, kd 4.84 1/s) 4.92; (Immobilization level 10000.0 pg/mm2, Rmax 39.0 pg/mm2, ka 289414.732 M-1s-1, kd 5.077 1/s) 4.76; (Immobilization level 12000.0 pg/mm2, Rmax 59.0 pg/mm2, ka 250455.768 M-1s-1, kd 3.882 1/s) 4.81; (Immobilization level 13000.0 pg/mm2, Rmax 33.0 pg/mm2, ka 234107.52 M-1s-1, kd 2.737 1/s) 4.93.
